Screening results: PubChem, National Center for Advancing Translational Sciences (NCATS)
A selection: hits, their analogues and other compounds. The true share with any hit is near 3.2%.
Tau ThT inhib: blocks human tau fibril formation measured by thioflavin T | P10636 | recombinant tau K18 P301L, heparin-induced fibrillization, ThT fluorescence | Potency, µM (highest dose often 57.4 µM), for inactives: at the top dose activity, negative = inhibition, most hits filed as inhibitors | 270,000 tested, 2.1% active | AID 1460; further: nearly all actives have a fitted effect of over 55% in size
Target sequence (P10636 561-689 P618L limits assumed): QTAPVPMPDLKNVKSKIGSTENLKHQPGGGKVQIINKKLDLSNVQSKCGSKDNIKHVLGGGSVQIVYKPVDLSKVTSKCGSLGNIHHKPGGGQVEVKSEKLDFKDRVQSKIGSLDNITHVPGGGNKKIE
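Aggregation was driven by heparin (20 uM final) acting on recombinant tau […] bearing P301L in 100 mM sodium acetate pH 7; fibrils were detected with Thioflavin T.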
Tau fluor cs: counter-screen for tau fibril formation inhibitors; 280,000 tested, 0.93% active; tau K18 P301L (four-repeat tau fragment) Alexa594 fluorescence, heparin fibrillization; Potency, µM (doses to about 57.7 µM), inactives show top-dose activity change, negative = decrease; further: nearly all actives have a fitted effect of over 55% in size
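Human K18 P301L tau (15 uM unlabeled plus 0.24 uM Alexa 594-labeled, final) in 100 mM sodium acetate pH 7 was mixed with compound and 20 uM heparin and incubated 6 hr at 37 C.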
TRb-SRC2 inh: inhibitors of human thyroid hormone receptor beta-SRC2 interaction | TRbeta-SRC2 peptide binding, fluorescence polarization; receptor liganded with 1 µM T3 | Potency, µM (top dose mostly 106 µM), for inactives: at the highest dose activity change, negative = inhibition, usual class: inhibitors | 280,000 tested, 0.065% active;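 further: plate controls were bound peptide for no effect and peptide without receptor for full effect; nearly all actives have a fitted effect of over 50% in size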
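Assay buffer: 20 mM Tris-HCl, 100 mM NaCl, 10% glycerol, 1 mM EDTA, 0.01% NP-40, 1 mM DTT, 1 uM T3, 5% DMSO; TRb LBD 0.6 uM, Texas Red SRC2 20 nM; FP after 5 hr.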
GoLoco inh red: blocks human Gai1 binding to RGS12 GoLoco peptide, red readout; P63096; Gai1:RGS12 GoLoco peptide FP, rhodamine, 10 min; 230,000 tested, 0.44% active; Potency, µM (titrated, usually from 61.6 µM), for inactives: top-dose activity, negative = inhibition, most hits filed as inhibitors; AID 880; active means well fitted inhibition curve with a large enough effect, not every such curve was filed as active; inactive means no such curve, though single readings can be large or run the other way; further: nearly all actives have a fitted effect of over 30% in size
Target sequence (P63096 whole entry, looked up): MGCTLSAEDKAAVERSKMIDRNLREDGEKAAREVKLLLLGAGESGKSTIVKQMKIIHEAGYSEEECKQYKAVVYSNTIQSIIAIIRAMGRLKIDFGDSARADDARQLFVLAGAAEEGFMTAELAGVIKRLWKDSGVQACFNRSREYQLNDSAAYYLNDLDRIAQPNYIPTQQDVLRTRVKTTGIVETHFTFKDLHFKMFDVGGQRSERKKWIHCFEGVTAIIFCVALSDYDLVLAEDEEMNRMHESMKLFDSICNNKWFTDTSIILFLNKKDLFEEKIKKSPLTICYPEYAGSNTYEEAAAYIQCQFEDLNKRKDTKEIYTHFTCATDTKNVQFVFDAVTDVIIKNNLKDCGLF
TexasRed fluor: alters Texas Red total fluorescence, flagging assay interference; TRb/SRC2 Texas Red total fluorescence interference; 280,000 tested, 0.29% active; AID 1479; Potency, µM (top dose mostly 106 µM), inactives show top-dose fluorescence change, negative = quenching; active means well fitted curve in either direction with a large enough effect; inconclusive means small, poorly fitted or top-dose-only effect
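Human TRb ligand-binding domain at 0.6 uM with 20 nM Texas Red SRC2 peptide in Tris buffer containing 1 uM T3 and 5% DMSO, incubated with compound 5 h at ambient temperature. Total fluorescence (555/632 nm) calculated as parallel + 2 × perpendicular.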
Tau fibril FP: blocks human tau fibril formation measured by polarization; K18 P301L tau heparin fibrillization, Alexa594 FP, 6 h; P10636; 280,000 tested, 0.39% active; Potency, µM (top dose mostly 57.7 µM), without a hit: top-dose activity, negative = inhibition, hits mostly inhibitors; AID 1468; further: nearly all actives have a fitted effect of over 55% in size
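Steps: dispense K18 P301L tau (15 uM plus 0.24 uM Alexa 594 tracer, final) in pH 7 sodium acetate; add compound; add heparin (20 uM final); incubate 6 hr, 37 C; add ThT (30 uM final); after 1 hr ambient, read FP.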
An asterisk follows results filed as active; ? = inconclusive; . = no result given; [ ] = another dose, or the depositor's remark. Unless noted, the call rests on the fitted dose curve; in most records, active means well fitted curve in the direction sought with a large enough effect; inconclusive means small, poorly fitted or top-dose-only effect, or another doubt; inactive means no such curve, though single readings can be large; an effect the other way counts as inactive or inconclusive. Unless noted, on the % scale 0 is the no-effect control and ±100 the full control effect; potency means the concentration at half of the fitted maximal effect.

SMILES	Tau ThT inhib	Tau fluor cs	TRb-SRC2 inh	GoLoco inh red	TexasRed fluor	Tau fibril FP
Cn1c(N)c(C(=O)COC(=O)c2cc(-c3ccco3)nc3ccccc23)c(=O)n(Cc2ccccc2)c1=O	13µM*	?	6%	24%	-3%	?
CCCn1c(NCc2ccccc2C)nc2ccccc21	-3%	-6%	-1%	.	0%	4%
CSc1ccc(C(=O)C2CCCN(C(=O)c3ccsc3)C2)cc1 (stereo not drawn)	-15%	-9%	3%	12%	-2%	8%
CC1(C)C=Cc2c(c3c(c4c(=O)c(-c5ccc(O)cc5)coc24)OC(C)(C)CC3)O1	?	?	4%	1%	-1%	?
O=C(O)c1cccc(-c2ccc(/C=N/Nc3ccc([N+](=O)[O-])cc3)o2)c1	.	16µM*[quencher]	0%	60%	-13%	-9%
COc1ccc(NC(=S)N(CCc2c(C)[nH]c3ccc(C)cc23)Cc2ccco2)cc1	?	14µM*[quencher]	2%	20%	0%	?
Cc1cc2cc(C(c3nnnn3CC3CCCO3)N3CCCc4ccccc43)c(=O)[nH]c2cc1C (stereo not drawn)	-18%	-17%	4%	82%	6%	-7%
C/C(=N\NC(=O)c1ccccc1O)C1C(=O)c2ccccc2C1=O	5µM*	?	0%	8%	?	12%
COCCNC(=O)c1ccc(-n2c(-c3ccccc3)cc3c2CCC(C)C3)cc1 (stereo not drawn)	-8%	?	8%	.	-22%	8%
N#CCCS(=O)(=O)c1ccccc1	1%	-3%	5%	-3%	1%	-3%
Cc1ccc2[nH]c3c(N4CCc5ccccc5C4)ncnc3c2c1	?	25µM*[quencher]	4%	3%	-1%	?
CCN(CC)c1ccc(/C=N/NC(=O)c2cccc(S(=O)(=O)Nc3ccccc3OC)c2)c(O)c1	-13%	7.9µM*[quencher]	7%	4%	-2%	?
CCN(CC)C(=O)CSc1nc2cc3c(cc2c(=O)n1CCCCCC(=O)NCCc1ccc(OC)c(OC)c1)OCO3	3%	12%	5%	.	?	6%
COc1cccc(C2CC(=O)Nc3c2c(=O)n(C)c2nc4ccccc4n32)c1OC (stereo not drawn)	-3%	-13%	-2%	.	-27%	-11%
Cc1nn(C)c2c1c(C(F)(F)F)cc(=O)n2C(C)C(=O)NCc1ccccc1Cl (stereo not drawn)	-12%	-12%	-21%	.	316µM*[quencher]	5%
COC(=O)[C@]1(C)CCC[C@]2(C)c3ccc(C(C)C)cc3C(=O)CC12 (stereo partly drawn)	?	-15%	-2%	-9%	-7%	-2%
CCOC(=O)c1c(NC(C)=O)sc2c1CCC(C=O)=C2Sc1ccccc1	14µM*	?	-5%	-17%	-6%	?
S=C(Nc1cccc(Cl)c1)NC1CCCCC1	-10%	-23%	1%	-2%	-5%	-6%
Cc1ccc(C)c(CSc2nc3ccncc3n2CC(=O)Nc2ccc(C)c(C)c2)c1	-9%	?	2%	13%	-2%	-15%
CCOc1ccc(NC(=O)N2CC=C(c3c[nH]c4ccccc34)CC2)cc1	4.5µM*	16µM*[quencher]	1%	.	-1%	-8%
Cc1nc2ncccn2c1-c1csc(Nc2ccc(N(C)C)cc2)n1	13µM*	?	-1%	-3%	-2%	-2%
CC(=O)C(C(C)=O)c1c(Cl)c(O)c(O)c2c(C(=O)c3ccccc3)coc12	16µM*	?	4%	-25%	-2%	?
CC(C)=CCC/C(C)=C/Cc1c(O)ccc(C(=O)/C=C/c2ccc(O)cc2)c1O	20µM*	4.5µM*[quencher]	2%	3%	-4%	7.9µM*
CCCCNc1cc(C)nc(NCc2ccccc2)n1	-11%	-21%	-6%	15%	-1%	-3%
O=[N+]([O-])c1ccc(COc2ccc(-c3[nH]ncc3-c3ccc(Cl)cc3)c(O)c2)cc1	5%	2%	74%[53 µM]	-19%	-103%[53 µM]	-2%
O=C(N/N=C/c1ccc(-c2ccccc2[N+](=O)[O-])o1)[C@H]1C[C@@H]1c1ccccc1	4.5µM*	?	1%	-4%	2%	?
Cc1ccc(N/C=C/C(=O)c2ccco2)c(O)c1	3.5µM*	-23%	1%	-5%	-1%	2%
